ERa SRC1 pot = ER-alpha (human) coactivator binding potentiation. P03372. AID 639. coactivator binding (% of control), % at 25.6 µM. TR-FRET ERalpha-LBD/SRC-Cy5 coactivator binding, 2 h; 100 = basal binding, no effect. 86,000 tested, 1.3% active; in the data active means activity above about 200%;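 further: binding measured in presence of low estradiol as agonist stimulus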
ERb SRC1 inh = ER-beta (human) coactivator binding inhibition; Q92731; TR-FRET ER-beta LBD / SRC1-Cy5 peptide binding; receptor agonist-loaded with 1 µM estradiol; inhibition, % at 25.6 µM; 86,000 tested, 1.3% active; AID 633;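 active means compounds whose percent inhibition of the receptor-coactivator binding signal exceeds about 50% in the single-dose screen, limit read from the data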
ERa SRC1 inh = blocks coactivator binding to human estrogen receptor alpha; P03372; AID 629; inhibition, % at 25.6 µM; 86,000 tested, 1.7% active; TR-FRET ER-alpha LBD / SRC-1 peptide, estradiol-bound; in the data active means inhibition above about 50%
FAK blocker = inhibitors of human focal adhesion kinase; Q05397; biochemical FAK kinase activity assay; inhibition, %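 (tested at 7 µM)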; 97,000 tested, 0.84% active
FAK inh conf = confirmation of human focal adhesion kinase (FAK) inhibitors. shares compounds with FAK blocker. FAK kinase biochemical inhibition assay. inhibition, % at 7 µM. 750 tested, 28% active. AID 794
Each line names hits and unclear results; the compound was inactive in the other large screens (follow-up assays come after a bar, where shown); [ ] = another dose, or the depositor's remark. Only some compounds are listed: those with a hit (about 3.2% of all), similar ones and a draw of the others. Unless noted, no stated cut-off is given here; in the data, active means inhibition above about 19%; inactive means the rest.

CC1CCCCC1NC(=O)c1ccc2c(c1)[nH]c(=O)n2C1CCCC1 (configuration not stated)	none
CC(c1ccccc1)N1CCn2c(nc3cc(NC(=O)c4cccs4)ccc32)C1 (configuration not stated)	none
COc1ccc(S(=O)(=O)Nc2cc(Sc3ncn[nH]3)c(O)c3ccccc23)cc1	FAK blocker 45.5 (no result: ERa SRC1 pot, ERb SRC1 inh, ERa SRC1 inh) | FAK inh conf inactive
O=C(c1ccccc1)N1CCN2C(=O)c3ccccc3C12c1ccc(Cl)cc1 (configuration not stated)	none
CC(=O)N(CC1CCCO1)c1nnc(-c2cnccn2)s1 (configuration not stated)	none
O=c1oc(-c2ccc(Br)o2)nc2ccccc12	FAK blocker 35.2 | FAK inh conf 37.2
COc1cc(OC)cc(-c2nc3ccccc3c(=O)o2)c1	none
CCCCn1c(NC(C)=O)c(C#N)c2nc3ccccc3nc21	none
COc1ccc2cc3cc(C(=O)NCc4ccccn4)oc3nc2c1	none (no result: ERa SRC1 pot, ERb SRC1 inh, ERa SRC1 inh)
CN(Cc1ccccc1)c1ncnc2ccc(Br)cc12	FAK blocker 39 | FAK inh conf inactive
COc1cc(C2Nc3ccc4ncccc4c3C3=C2C(=O)CCC3)cc(OC)c1O (configuration not stated)	FAK blocker 48 | FAK inh conf 29
CCCSc1nc2c(cnn2-c2ccc(C)cc2)c(=O)[nH]1	ERa SRC1 pot 297.5[fluorescence artefact?], FAK blocker 22.7 | FAK inh conf inactive
CC1CCCN(c2nc3c(c(=O)[nH]c(=O)n3C)n2CCSc2ncccn2)C1 (configuration not stated)	none (no result: FAK blocker)
O=C(CC1C(=O)NCCN1C(=S)Nc1ccccc1)Nc1ccc2c(c1)OCCO2 (configuration not stated)	FAK blocker 23 | FAK inh conf inactive
COc1ccc(Cc2nc3ccc(S(=O)(=O)N4CCOCC4)cc3[nH]2)cc1	ERa SRC1 inh 59.8, FAK blocker 95.5 | FAK inh conf inactive
CCc1ccc(OCC(=O)Nc2ccc(-c3nc4ccccc4o3)c(O)c2)cc1	ERb SRC1 inh 69.9[fluorescence artefact?], ERa SRC1 inh 79.5[fluorescence artefact?], FAK blocker 29.7 | FAK inh conf 21.4
CC(/C=N\NC(=O)c1cccnc1)c1ccccc1 (configuration not stated)	none (no result: ERa SRC1 pot, ERb SRC1 inh, ERa SRC1 inh)
CCOC(=O)C1=C(C)NC(C)=C(C(=O)OCC)C1C(=O)OCC(=O)NC(C)C	none (no result: ERa SRC1 pot, ERb SRC1 inh, ERa SRC1 inh)
CC(=O)Nc1nc2c(c3c1c(=O)oc1ccccc13)CCCC2	none
COc1ccc2[nH]c3nc(SCC(=O)NNC(=O)c4ccc(OC)c(OC)c4)nnc3c2c1	none (no result: ERa SRC1 pot, ERb SRC1 inh, ERa SRC1 inh)
Nc1ccc2c(c1)C(=O)C(=O)c1ccccc1-2	FAK blocker 57.2 | FAK inh conf 57.8
CN1CCN(c2ccccc2NS(=O)(=O)c2ccc3c(c2)CCN3C(=O)C2CCC2)CC1	none (no result: ERa SRC1 pot, ERb SRC1 inh, ERa SRC1 inh)
